For some assays here: Entries with a potency or affinity are not part of this list. Activity calls are given as the source filed them. Unless noted, no rule for the calls is given here.
Key:
[1] = antimalarial activity against Dd2 strain (AID 2302;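 active = growth inhibition above 50% at the single 2 µM test dose, taken to imply half-maximal potency below 2 µM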;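 also: 0% = DMSO untreated growth and 100% = chloroquine plus artemisinin killed control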); details: P. falciparum Dd2 in RBCs, LDH growth readout, 72 h; at 2 µM; stronger effect = higher value
[2] = HepG2 cytotoxicity, primary screen, cytotoxicity control for P. falciparum antimalarial project, cell-based, ATP luminescence (AID 2303;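 active = inhibition above 50%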;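 also: 0% = DMSO wells and 100% = digitonin-killed cells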); details: HepG2 viability, 24-48 h, at 10 µM, stronger effect = higher value
[3] = target: L-lactate dehydrogenase (Plasmodium falciparum (isolate CDC / Honduras)) (UniProt Q27743); experiment: PfLDH activity inhibition – cell lysate, 3D7 strain, counter-screen for P. falciparum growth inhibition project (AID 2304);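 also: 0% = vehicle and 100% = reference inhibitor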; details: P. falciparum 3D7 crude extract, LDH APAD/NBT absorbance; at 2 µM; stronger effect = higher value
[4] = inhibition of 3D7 malaria parasite growth – strain 3D7 (AID 2306);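 also: 0% = DMSO wells and 100% = chloroquine plus artemisinin control wells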; details: P. falciparum 3D7 erythrocytic growth, LDH absorbance, 72 h; at 2 µM; stronger effect = higher value
[5] = target: Calcium-dependent protein kinase 1 (Plasmodium falciparum (isolate 3D7)) (UniProt P62344); experiment: PfCDPK1 kinase inhibitors, biochemical, TCAMS library (AID 1159585; cut-off not given, nearly all actives have IC50 up to about 0.98 µM;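 also: inhibitors leave more ATP so luminescence rises with inhibition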); details: recombinant PfCDPK1, Kinase-Glo ATP depletion luminescence
[6] = target: Plasmodium falciparum protein kinase 6 (PK6, PF3D7_1337100) (UniProt Q8IDW1); experiment: PfPK6 kinase inhibitors, biochemical, TCAMS library (AID 1159586); details: recombinant PfPK6, Kinase-Glo ATP depletion luminescence
[7] = target: Protein kinase 7 (PK7), Plasmodium falciparum 3D7 (PF3D7_0213400) (UniProt Q7YTF7); experiment: inhibition of Plasmodium PK7 catalytic activity – biochemical, TCAMS antimalarial set, Kinase-Glo luminescence (AID 1159587); details: recombinant PfPK7, Kinase-Glo ATP depletion luminescence
[8] = target: Calcium-dependent protein kinase 4 (Plasmodium falciparum (isolate 3D7)) (UniProt Q8IBS5); experiment: PfCDPK4 kinase inhibitors, biochemical, TCAMS library (AID 1159588; cut-off not given, nearly all actives have IC50 up to about 0.91 µM); details: recombinant PfCDPK4, Kinase-Glo ATP depletion luminescence
Sequence of Calcium-dependent protein kinase 4 (Plasmodium falciparum (isolate 3D7)) (Q8IBS5 whole entry, looked up): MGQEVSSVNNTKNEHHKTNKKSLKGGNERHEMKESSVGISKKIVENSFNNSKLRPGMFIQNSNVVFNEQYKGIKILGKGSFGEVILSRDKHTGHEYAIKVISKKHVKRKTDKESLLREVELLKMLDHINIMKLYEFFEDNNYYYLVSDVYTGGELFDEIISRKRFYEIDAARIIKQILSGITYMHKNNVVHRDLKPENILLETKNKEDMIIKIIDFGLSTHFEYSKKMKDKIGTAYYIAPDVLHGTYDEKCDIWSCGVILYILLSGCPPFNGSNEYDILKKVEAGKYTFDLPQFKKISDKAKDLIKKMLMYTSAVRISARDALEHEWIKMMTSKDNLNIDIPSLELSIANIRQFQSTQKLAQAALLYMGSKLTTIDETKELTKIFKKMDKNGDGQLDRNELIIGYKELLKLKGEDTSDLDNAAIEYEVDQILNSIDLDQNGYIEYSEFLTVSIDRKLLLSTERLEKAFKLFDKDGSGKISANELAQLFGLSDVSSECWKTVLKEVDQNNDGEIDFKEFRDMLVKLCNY

Sequence of Calcium-dependent protein kinase 1 (Plasmodium falciparum (isolate 3D7)) (P62344 whole entry, looked up): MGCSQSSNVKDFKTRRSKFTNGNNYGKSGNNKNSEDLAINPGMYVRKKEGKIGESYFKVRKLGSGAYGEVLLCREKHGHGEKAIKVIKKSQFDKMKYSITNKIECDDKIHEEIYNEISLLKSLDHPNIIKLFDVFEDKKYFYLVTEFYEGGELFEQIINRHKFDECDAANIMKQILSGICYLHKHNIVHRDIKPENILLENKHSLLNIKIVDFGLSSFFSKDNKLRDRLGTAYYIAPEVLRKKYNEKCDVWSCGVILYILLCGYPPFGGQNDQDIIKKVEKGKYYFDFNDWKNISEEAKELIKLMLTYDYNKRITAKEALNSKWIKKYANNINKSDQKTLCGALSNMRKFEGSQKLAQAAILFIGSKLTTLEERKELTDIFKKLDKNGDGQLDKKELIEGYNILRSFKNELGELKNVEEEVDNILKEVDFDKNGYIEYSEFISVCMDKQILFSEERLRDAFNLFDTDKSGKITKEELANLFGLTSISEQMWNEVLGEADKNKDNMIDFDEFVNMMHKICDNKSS
Sequence of L-lactate dehydrogenase (Plasmodium falciparum (isolate CDC / Honduras)) (Q27743 whole entry, looked up): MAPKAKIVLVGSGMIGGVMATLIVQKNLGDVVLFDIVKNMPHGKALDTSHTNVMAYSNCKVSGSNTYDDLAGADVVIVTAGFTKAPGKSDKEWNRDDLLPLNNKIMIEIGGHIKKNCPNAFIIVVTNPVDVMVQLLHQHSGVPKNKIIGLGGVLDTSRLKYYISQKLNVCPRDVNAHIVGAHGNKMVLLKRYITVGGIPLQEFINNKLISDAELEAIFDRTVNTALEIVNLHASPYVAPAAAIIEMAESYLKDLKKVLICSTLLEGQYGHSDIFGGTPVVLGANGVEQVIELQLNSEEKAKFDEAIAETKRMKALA
Sequence of Plasmodium falciparum protein kinase 6 (PK6, PF3D7_1337100) (Q8IDW1 1-305): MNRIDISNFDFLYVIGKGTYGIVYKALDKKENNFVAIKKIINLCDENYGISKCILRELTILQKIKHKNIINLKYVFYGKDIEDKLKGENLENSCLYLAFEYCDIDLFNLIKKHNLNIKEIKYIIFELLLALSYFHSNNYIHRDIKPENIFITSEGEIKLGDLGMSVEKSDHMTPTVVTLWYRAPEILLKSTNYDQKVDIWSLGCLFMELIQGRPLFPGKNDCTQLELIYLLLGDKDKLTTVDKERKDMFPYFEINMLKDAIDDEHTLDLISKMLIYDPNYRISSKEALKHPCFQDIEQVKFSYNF
Sequence of Protein kinase 7 (PK7), Plasmodium falciparum 3D7 (PF3D7_0213400) (Q7YTF7 1-343): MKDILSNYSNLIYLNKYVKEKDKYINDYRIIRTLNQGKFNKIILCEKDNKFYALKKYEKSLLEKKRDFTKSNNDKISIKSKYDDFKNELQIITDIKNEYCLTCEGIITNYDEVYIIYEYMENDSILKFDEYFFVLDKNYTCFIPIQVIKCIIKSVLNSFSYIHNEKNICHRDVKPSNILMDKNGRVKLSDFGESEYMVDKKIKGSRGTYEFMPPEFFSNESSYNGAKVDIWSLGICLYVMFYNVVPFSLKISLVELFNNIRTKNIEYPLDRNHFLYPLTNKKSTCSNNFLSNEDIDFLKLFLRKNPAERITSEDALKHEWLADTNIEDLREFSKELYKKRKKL

Cc1ccc(NC(=O)c2ccc(CN3CCCN(CC4CCCCC4)CC3)cc2)cc1C
inactive: growth inhibition [1] 32% | inhibition [2] 38% | inhibition [3] 3% | outcome [5] | outcome [6] | outcome [7] | outcome [8]
active: growth inhibition [4] 86%

CC(=O)Nc1nc(C(=O)Nc2ccc(-c3cccc(-c4nc5ccc(C(F)(F)F)cc5[nH]4)c3)cc2)cs1
active: growth inhibition [1] 97% | inhibition [2] 79% | growth inhibition [4] 101%
inactive: inhibition [3] -2% | outcome [5] | outcome [6] | outcome [7] | outcome [8]

CCOC(=O)c1c(CN(CC)CC)n(-c2ccccc2)c2cc(Br)c(O)cc12
active: growth inhibition [4] 93%
inactive: growth inhibition [1] 46% | inhibition [2] 14% | inhibition [3] -5% | outcome [5] | outcome [6] | outcome [7] | outcome [8]

COC(=O)c1ccc2nc(-c3cc(-c4cccc(-c5ccccc5)c4)cnc3N)[nH]c2c1
active: growth inhibition [1] 61% | growth inhibition [4] 101%
inactive: inhibition [2] 25% | inhibition [3] 5% | outcome [5] | outcome [6] | outcome [7] | outcome [8]

COc1ccc(Nc2nc(NC3CCN(Cc4ccccc4)CC3)cc(-c3ccncc3)n2)cc1
inactive: growth inhibition [1] 40% | inhibition [2] 26% | inhibition [3] 0% | outcome [5] | outcome [6] | outcome [7] | outcome [8]
active: growth inhibition [4] 88%

O=C(C=Cc1ccc(Cl)c(Cl)c1)NCCCCCN1CCCC(CCCNC(=O)c2ccc3c(c2)OCO3)C1 (configuration not stated)
inactive: growth inhibition [1] 4% | inhibition [2] 30% | inhibition [3] 3% | outcome [5] | outcome [6] | outcome [7] | outcome [8]
active: growth inhibition [4] 95%

COc1cc(NC(=O)N2CCOC(CCN3CCC(c4ccccc4)CC3)(c3ccc(Cl)c(Cl)c3)C2)cc(OC)c1OC (configuration not stated)
active: growth inhibition [1] 73% | growth inhibition [4] 93%
inactive: inhibition [2] 15% | inhibition [3] -2% | outcome [5] | outcome [6] | outcome [7] | outcome [8]

CCCCC(=O)NC(c1cccs1)c1cc(Cl)c2cccnc2c1O (configuration not stated)
inactive: inhibition [3] 1% | outcome [5] | outcome [6] | outcome [7] | outcome [8]
active: growth inhibition [1] 90% | inhibition [2] 50% | growth inhibition [4] 93%

CCCCCCCNCc1c(O)ccc2c(CNCCCCCCC)c(O)ccc12
inactive: inhibition [2] 29% | inhibition [3] -3% | outcome [5] | outcome [6] | outcome [7] | outcome [8]
active: growth inhibition [1] 99% | growth inhibition [4] 100%

Cc1cccc2[nH]c(-c3ccc(-c4ccc(NC(=O)NCc5cccc(F)c5)cc4)cc3)nc12
inactive: growth inhibition [1] 12% | inhibition [2] 46% | inhibition [3] 7% | outcome [5] | outcome [6] | outcome [7] | outcome [8]
active: growth inhibition [4] 97%

Cc1ccc(C(=O)NC2C(=O)NC2c2ccccc2)c(C)c1 (configuration not stated)
inactive: growth inhibition [1] -1% | inhibition [2] 7% | inhibition [3] -4% | outcome [5] | outcome [6] | outcome [7] | outcome [8]
active: growth inhibition [4] 90%

CCN(CC)CCN(Cc1ccc(-c2ccc(C(F)(F)F)cc2)cc1)C(=O)Cn1c(CCc2ccc(F)cc2)nc(=O)c2ccccc21
inactive: inhibition [2] 42% | inhibition [3] -3% | outcome [5] | outcome [6] | outcome [7] | outcome [8]
active: growth inhibition [1] 58% | growth inhibition [4] 97%

CN1CCN(c2ccc(-c3cc(-c4ccncc4)c(-c4ccc(Cl)c(O)c4)o3)cc2)CC1
active: growth inhibition [1] 98% | growth inhibition [4] 101%
inactive: inhibition [2] -13% | inhibition [3] -4% | outcome [5] | outcome [6] | outcome [7] | outcome [8]

COc1ccc2ncc(F)c([C@H](O)CN3CCC(NCc4cc5c(cn4)OCCO5)CC3)c2c1
inactive: inhibition [2] 5% | inhibition [3] 7% | outcome [5] | outcome [6] | outcome [7] | outcome [8]
active: growth inhibition [1] 97% | growth inhibition [4] 101%

COc1cc2nc(Nc3ccc4c(c3)OCCO4)nc(N)c2cc1OC
active: growth inhibition [1] 80% | growth inhibition [4] 101%
inactive: inhibition [2] 13% | inhibition [3] -3% | outcome [5] | outcome [6] | outcome [7] | outcome [8]

Fc1ccc2[nH]c3c(NCCCN4CCOCC4)ncnc3c2c1
active: growth inhibition [4] 98%
inactive: growth inhibition [1] 2% | inhibition [2] 14% | inhibition [3] -4% | outcome [5] | outcome [6] | outcome [7] | outcome [8]

CCOc1cc(C(=O)NCCN(CC)c2cccc(C)c2)ccc1-c1nc2ccc(Cl)cc2[nH]1
active: growth inhibition [1] 80% | growth inhibition [4] 102%
inactive: inhibition [2] -1% | inhibition [3] 0% | outcome [5] | outcome [6] | outcome [7] | outcome [8]

Cc1[nH]c(C)c(-c2ccc(OCc3cc(C(F)(F)F)cc(C(F)(F)F)c3)nc2)c(=O)c1Br
active: growth inhibition [1] 96% | growth inhibition [4] 98%
inactive: inhibition [2] 28% | inhibition [3] -2% | outcome [5] | outcome [6] | outcome [7] | outcome [8]

O=C(Nc1ccc(I)cc1)N1CCc2sccc2C1CN1CCCCC1 (configuration not stated)
inactive: growth inhibition [1] 0% | inhibition [2] 33% | inhibition [3] 6% | outcome [5] | outcome [6] | outcome [7] | outcome [8]
active: growth inhibition [4] 90%
